Data on 131 compounds can be found in ChEMBL document CHEMBL4513160, “CO-ADD screening of MMV (CH) - Small Polar Library”.

What is called Inhibition is the change of the read-out against control, counted positive when it falls.

Structures are written as SMILES. The whole screen tested about 18,000 compounds, of which fewer than 10 showed an effect of 50% or more. Only a sample is shown.

In this assay the test system is Pseudomonas aeruginosa. Put plainly: Antibacterial activity against Pseudomonas aeruginosa PAO397 [PAO1 d(mexAB-oprM) d(mexCD-oprJ) d(mexEF-oprN) d(mexJKL) d(mexXY) d(opmH)] (CO-ADD:GN_211); MIC in CAMBH media using NBS plates, by OD(600). The assay is classed as functional. To be noted: Concentration 300 ug.mL-1, ASSAY_TEST Inhibition of Bacterial Growth, detection method Absorption (OD600), MEDIA CAMHB, plate type 384well, CORNING #3640, time 18 hr.
Turning to `O=C(NCCCN1CCc2ccccc2C1)C1CC1`, the Inhibition is -1.62%. Under `O=C(CN1CCNC(=O)C1)NCCOc1ccccc1` stands 25.17%; under `N#Cc1ccc(OC2CCNC2)nc1` (stereo unspecified), 1.63%; under `CC(Cn1cccn1)NC(=O)CCc1ccc(F)cc1` (stereo unspecified), -50.8%.

As for `NC1CCN(S(=O)(=O)C2CC2)CC1`, the Inhibition is 17.98%. Take `NCc1cc2c([nH]c1=O)CCCC2`: the Inhibition was 4.51%. Consider `Nc1ccc(CN2CCN(CC(F)(F)F)CC2)cn1`, for which the Inhibition was -9.81%.

Turning to `NCc1nc2c(s1)CCCC2`, the Inhibition turned out to be -13.62%. Regarding `CCCNC(=O)C1CCN(c2ncccc2C#N)CC1`, the Inhibition is recorded as -18.27%. Turning to `CC(CC(=O)N1CC[C@H](O)C1)c1cccc(F)c1` (stereo partly specified), the Inhibition was determined as -15.14%.

Take `COc1cc(CCCN)cc(OC)c1O`: the Inhibition amounted to 4.59%. Take `CCc1nnc(NC2CCOC3(CCOCC3)C2)o1` (stereo unspecified): the Inhibition stood at 8.44%.

Take `CCNC(=O)COC(=O)c1cc(O)nc2ccccc12`: the Inhibition is -1.47%. As to `CCc1ccc(CN2Cc3cnn(CCO)c3C2)nc1`, the Inhibition is 18.58%. Under `O=C(CCc1ccc2[nH]ccc2c1)N1CCOCC1` stands -29.4%; under `CC(C)c1ccn(CC(=O)NC2CC2)n1`, 1.75%. On to `CN(C)CCOC1CCNCC1`, for which the Inhibition was 12.65%. Under `c1cn(-c2cc(N3CCSCC3)ncn2)cn1` stands 8.05%; under `CS(=O)(=O)CC1(CNc2cccc(C(F)(F)F)n2)CC1`, -21.2%. For `COCCNCCNC(=O)c1ccc(Cl)c(C)c1`, the Inhibition is on record as -10.19%.

With `O=C(c1cccc(-n2cccn2)n1)N1CCCC1`, the Inhibition came to 17.03%. On to `Cc1cc(NC(=O)CCn2ccnc2)no1`, for which the Inhibition is 1.69%. With `CN(C)[C@@H]1CN(C(=O)c2ncccn2)C[C@H]1CO`, the Inhibition was 3.69%. The value for `Cn1ccnc1SCCNCC1(O)CNCCOC1` (stereo unspecified) was 1.72%. Under `N[C@@H]1CC[C@@H]1NC(=O)CCn1cc(Cl)cn1` stands -25.34%. Under `NCC(O)CN1CCc2ccccc2C1` (stereo unspecified) stands -6.8%; under `NC1CC(c2cc(NCC[C@H]3CCCN3)ncn2)C1` (stereo partly specified), 15.98%; under `Cc1ccnc(NCCS(=O)(=O)NCC2CCC2)c1`, -18.59%. As for `COc1ccc(CNC(=O)C2=COCCO2)cc1OC`, the Inhibition came out at 2.02%. As for `CCc1cccc(S(=O)(=O)N2CC[C@H](N)C2)c1`, the Inhibition is listed as -15.97%. The value for `CN(C)C1CCCN(C(=O)c2n[nH]c(N)c2Cl)CC1` (stereo unspecified) was -17.73%; that for `CN(C)C(CNC1=NCCN1)c1ccsc1` (stereo unspecified) was -1.92%; that for `COc1ccc(CC(C)=O)cn1` was 4.82%.

Consider `CCC(C)NC(=O)N1CCCN(C2CC2)CC1` (stereo unspecified), for which the Inhibition is listed as 16.96%. For `NCC(=O)Nc1ccc2c(c1)CCC2`, the Inhibition was -42.19%. Under `Cn1nc(C(=O)Nc2nc(CC(N)=O)cs2)ccc1=O` stands 12.8%; under `CC(C)C(=O)Nc1ccc(N2CCOCC2)nc1`, 4.38%; under `COCCN(C)C(=O)Nc1cccc(C)n1`, -9.37%.

Turning to `CC(C)n1nccc1NC(=O)CN(C)Cc1ccco1`, the Inhibition is 9.78%. The value for `Cc1cc(NC(=O)Nc2ccccn2)n(C)n1` was 4.35%.

Turning to `CN(Cc1ccccc1)C(=O)NC1CCCCNC1=O` (stereo unspecified), the Inhibition was -2.06%. Under `CC1(C)CN(CC(O)C(F)(F)F)CCO1` (stereo unspecified) stands 7.85%; under `CC(C)CC(=O)NCc1ccnc(N2CCCC2)c1`, -20.17%. As to `CCc1ccccc1CN`, the Inhibition is 3.32%.

Consider `O=C(c1ccc(C2CCCNC2)cc1)N1CCSCC1` (stereo unspecified), for which the Inhibition was -23.58%. Consider `CC(C)c1cccc(S(=O)(=O)N2CCCC2CN)c1` (stereo unspecified), for which the Inhibition is -46.42%.

Regarding `COc1ccc(C(=O)NCc2ccccn2)cc1F`, the Inhibition amounted to -44.49%.

`COCCNC(=O)CN1CCC2(CC1)OCCO2`: the Inhibition was 24.44%. Regarding `CC1CCN(C(=O)NCCS(=O)(=O)C(C)(C)C)C1` (stereo unspecified), the Inhibition was found to be 10.36%.

On to `O=C1CC(N2CCN(Cc3ccccc3)CC2)C(=O)N1` (stereo unspecified), for which the Inhibition is on record as -12.59%. The value for `Cc1c(NC(=O)c2cnccn2)cccc1C(N)=O` was 2.03%; that for `Cc1cc(=O)n(C)cc1NC(=O)CCc1ccccn1` was 1.98%. As for `CC(CS(C)(=O)=O)NC(=O)C(C)(C)C` (stereo unspecified), the Inhibition is listed as -7.14%.

For the compound `CN(C)C1(CNC(=O)c2cn[nH]c2)CCOCC1`, the Inhibition is given as -13.75%.

For the compound `CCOc1cc(C(=O)NC2=NCCS2)ccc1OC`, the Inhibition is 13.17%. On to `Cc1ccc(C(=O)NCCNC(=O)c2ccco2)cc1`, for which the Inhibition is given as -53.65%. As for `COc1ccc(-c2cncc(N)c2)cc1CO`, the Inhibition is -5.49%. On to `Cc1cccc(CNCCS(=O)(=O)N2CCOCC2)c1`, for which the Inhibition stood at -1.09%.

Regarding `CN1CCC(CN(C)S(=O)(=O)c2ccccc2)CC1`, the Inhibition is given as -25.1%.

In the case of `O=C(NC1CC1)c1n[nH]c2ccccc12`, the Inhibition is -5.33%. Take `CNc1ccc(N2CCOCC2)nc1`: the Inhibition is -26.42%. Turning to `OCc1cc(CNc2ncccn2)ccc1F`, the Inhibition amounted to 6.43%.

`CC(c1ccc(F)cc1)N(C)C(=O)CCCN` (stereo unspecified): the Inhibition is recorded as -12.4%. Under `CCC(=O)N1CCCN(c2ccncc2Cl)CC1` stands -2.88%; under `COc1ccc(Cl)cc1NC(=O)N[C@@H]1CNCC[C@H]1O`, -35.77%. The value for `COC(=O)CNc1ccc2ccn(C)c(=O)c2c1` was 13.73%; that for `CS(=O)(=O)NC(c1ccc(F)cc1)c1cccnc1` (stereo unspecified) was -27.51%; that for `CNC(=O)c1ccc(C)c(NC(=O)c2ccco2)c1` was -0.03%.

`Cn1nc(C(=O)NCc2cc(Cl)ccn2)ccc1=O`: the Inhibition is -9.69%. In the case of `Cc1ccc(NC(=O)NC2(CCO)CCOCC2)s1`, the Inhibition is -4.26%. The value for `Cc1ccc(CC(=O)N2CCC[C@H]2CO)cc1O` was 9.81%; that for `COCCn1ccnc1CN1CCN(C)C(CO)C1` (stereo unspecified) was -3.82%; that for `O=C(c1ccc(Br)cn1)N1CCN(CCO)CC1` was 18.45%. The value for `CC(C)n1cc(C(=O)NCCN(C)S(C)(=O)=O)cn1` was 17.41%; that for `CCC(C(=O)Nc1ccccc1)N1CCS(=O)(=O)CC1` (stereo unspecified) was 18.51%. As for `c1ccc2[nH]c(NCC3CCCO3)nc2c1` (stereo unspecified), the Inhibition was -27.33%.

For the compound `CC(C)N(CCOc1ccccc1C#N)CC(N)=O`, the Inhibition is reported as -27.27%. On to `CC(C)(C(=O)N1CC[S+]([O-])C(C)(C)C1)c1ccccc1` (stereo unspecified), for which the Inhibition is 12.17%. Under `CC(=O)N1CCCn2nc(-c3cccnc3)cc2C1` stands 11.49%. The value for `CN1CCOC(C(=O)Nc2ncc(Cl)s2)C1` (stereo unspecified) was -8.17%; that for `CNc1nnc(SCc2csc(NC(C)=O)n2)s1` was -5.82%; that for `O=C(CN1CCCC1c1ccco1)N1CCOCC1` (stereo unspecified) was 18.12%. Under `CN1CC[C@H]2CN(C(=O)CCCc3cn[nH]c3)C[C@H]21` stands -2.24%; under `NC1CC(=O)c2ccccc21` (stereo unspecified), 4.06%. As for `CCc1nnc(NCCS(=O)(=O)N(C)C)o1`, the Inhibition is recorded as -4.82%.

`CC(C)CC(NCCS(C)(=O)=O)c1ccccn1` (stereo unspecified): the Inhibition is recorded as 6.01%. Regarding `COc1c(CNC(=O)c2cccs2)c(C)nn1C`, the Inhibition amounted to -17.79%. The value for `NC(=O)NC(=O)CCNS(=O)(=O)c1ccccc1Cl` was 13.15%; that for `Cc1sc(S(N)(=O)=O)cc1N` was 7.68%. Under `CC(C)c1nc(CN(CCO)Cc2nccn2C)co1` stands -7.36%. The value for `COC(=O)CCCC(=O)N1CCC2(CCCC2)C1` was 14.7%.

As for `Fc1ccccc1CN1CCn2ccnc2C1`, the Inhibition is listed as -12.72%. In the case of `CN(C(=O)COCC1CC1)c1nc2ccccc2n1C`, the Inhibition is reported as 4.52%. Under `NCCN1C(=O)COc2ccccc21` stands -12.94%. For `Cn1cccc1CNCCNC(=O)c1ccn[nH]1`, the Inhibition is given as -19.28%.

`Cc1cc(CO)ccc1N1CCOCC1`: the Inhibition is 6.45%. As to `CC1COCCN1Cc1cn2ccccc2n1` (stereo unspecified), the Inhibition is 15.25%. For the compound `CC(CO)Sc1ccc(S(=O)(=O)C(F)F)cc1` (stereo unspecified), the Inhibition is 16.44%. Under `O=C(CNC(=O)N1CCC=C(Br)C1)N1CCCCC1` stands -37.56%; under `O=C1CCC(=O)N1CCSc1ccc2ccccc2n1`, -6.71%. In the case of `COc1ccc(Br)c(S(=O)(=O)N(C)C)c1`, the Inhibition was -20.8%. Under `Cc1nn(C)c(C)c1CCC(=O)NC1CCCNC1=O` (stereo unspecified) stands 6.16%; under `COc1cc(F)c(C(=O)N[C@@H]2CCNC[C@H]2O)c(F)c1`, 19.43%. For `c1ccc(C/N=C2/CCCCCN2)nc1`, the Inhibition amounted to 23.32%. Take `CC(=O)N1CCN(c2ccc(CN)cc2)CC1`: the Inhibition is reported as -1.93%. The value for `CC(=O)NC(C(=O)Nc1cccc(C)n1)C(C)C` (stereo unspecified) was -8.54%; that for `NCC1CCN(c2cnn(CC3CCC3)c(=O)c2)CC1` was -9.55%. Under `CN(C)c1ncccc1CNC(=O)COCC1CC1` stands -2.02%. The value for `OC(CNc1ncc(Cl)cc1F)CN1CCOCC1` (stereo unspecified) was 11.06%; that for `CC1CCCN(Cc2cc(=O)n(C)c(=O)n2C)C1` (stereo unspecified) was 8.23%.

Regarding `COc1ccc(C)c(NC(=O)N(C)CCN(C)C)c1`, the Inhibition is -15.47%.

Turning to `CCNc1ncc(C(=O)N[C@@H]2CC[C@@H](N)C2)cn1`, the Inhibition is recorded as 21.83%. As to `CC(O)CN(C)c1ncc(Br)cn1` (stereo unspecified), the Inhibition is on record as -40.03%. The value for `CC(C)(C)c1noc(CN2CCSCC2)n1` was -15.23%; that for `CNC(=O)c1nc(-c2ccc(C(F)(F)F)cc2)no1` was 32.14%. Under `Cn1c(N)nc2cc(F)ccc21` stands -7.38%; under `COCCCn1c(SC2CCCCNC2=O)n[nH]c1=O` (stereo unspecified), -25.74%; under `COCCNS(=O)(=O)C1CCCCC1`, -6.37%. Under `CN1CCCC(CCN)C1` (stereo unspecified) stands 8.27%; under `CCOCC(=O)N1C[C@H](CO)C[C@H](CN2CCCC2)C1`, -0.69%. With `CCNC(=O)CSc1nc(C)c(C)n1CCOC`, the Inhibition was determined as 3.04%. The value for `O=C(CCCc1nccs1)NCC(=O)N1CCCCC1` was -6.34%; that for `Cc1cc(C)n(-c2ccc(C(=O)NC(C)(C)C)cn2)n1` was 9.83%. Under `c1cnc2cc(-c3nc(C4CCOC4)no3)nn2c1` (stereo unspecified) stands 18.33%; under `O=C1CN(Cc2ncc[nH]2)CCN1C1CCCC1`, 2.49%.

Consider `CCN(C)CCNC(=O)c1cc(C2CC2)[nH]n1`, for which the Inhibition is listed as -3.76%.

For the compound `CC(C)(C)SCC(=O)Nc1ccc(CS(N)(=O)=O)cc1`, the Inhibition is on record as -2.55%. The value for `O=C(CCc1ccccn1)NCCn1cccc1` was 9.1%; that for `C=C(C)CN1CCC(NC(=O)NC2CC2)CC1` was -6.54%. Take `CC(=O)NCc1cn2c(C)cccc2n1`: the Inhibition was -5.3%. For the compound `NCC1CCCOC1` (stereo unspecified), the Inhibition amounted to 10.08%.
